M1 ag parental – counter-screen for M1 agonists: effect in parental CHO-K1 cells. Fluo-8 calcium fluorescence; scaled to maximal ATP response, vehicle zero. actives 0.48% (n = 360,000). activation, % at 3 µM. AID 602248, 2012; in the data active = activation above about 15%;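 note: untransfected CHO-K1 host cells lacking M1 receptor as counterscreen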
CHRM1 agonist – human M1 muscarinic receptor agonists, primary screen, Fluo-8 calcium fluorescence, CHO-K1 cells, HTS. Muscarinic acetylcholine receptor M1 (Homo sapiens), P11229. CHO-K1 hM1, agonist mode; 0% DMSO, 100% acetylcholine EC100. activation, % at 3 µM. actives 0.33% (n = 360,000). AID 588814, 2011;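 active = activation above the run's mean compound activation plus 3 SD, cut at about 16% in these data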;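 note: peak over basal fluorescence ratio within a 140 s kinetic read after compound addition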
Target sequence (P11229 whole entry, looked up): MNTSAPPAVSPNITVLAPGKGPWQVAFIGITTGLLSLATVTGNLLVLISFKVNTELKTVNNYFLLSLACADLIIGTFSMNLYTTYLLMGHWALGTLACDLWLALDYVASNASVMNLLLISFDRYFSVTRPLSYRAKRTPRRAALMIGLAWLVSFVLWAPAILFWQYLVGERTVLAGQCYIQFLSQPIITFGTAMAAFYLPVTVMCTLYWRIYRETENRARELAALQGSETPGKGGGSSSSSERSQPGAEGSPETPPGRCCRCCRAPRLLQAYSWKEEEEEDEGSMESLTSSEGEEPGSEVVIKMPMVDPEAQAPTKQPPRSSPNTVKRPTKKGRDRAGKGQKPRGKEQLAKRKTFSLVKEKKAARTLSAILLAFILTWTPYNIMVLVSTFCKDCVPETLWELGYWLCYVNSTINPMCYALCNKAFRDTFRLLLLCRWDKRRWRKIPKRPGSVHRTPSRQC
M1 PAM – human M1 muscarinic receptor positive allosteric modulators, primary screen, CHO-K1 cells, Fluo-8 calcium fluorescence, 1536-well. Muscarinic acetylcholine receptor M1 (Homo sapiens), P11229. CHO-K1 hM1, ACh EC20; 0% = ACh EC20, 100% = maximal ACh. activation, % at 3 µM. actives 0.088% (n = 360,000). AID 588819, 2011; in the data active = activation above about 19%, passing the limit was not always enough
CHO-K1 Ca PAM – nonselective calcium activators in parental CHO-K1 cells, primary screen, counter-screen for M1 PAM project, cell-based, Fluo-8 calcium fluorescence, full deck, 1536-well | ATP EC20; 0% at ATP EC20, 100% at ATP max | activation, % at 3 µM | actives 0.02% (n = 360,000) | AID 602247, 2012;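 active = activation above the run cutoff, the mean activation of all test compounds plus 3 SD, cut at about 40% in these data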;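 note: peak over basal fluorescence ratio in a 140 s read after ATP addition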
CHO-K1 Ca antag – M1 antagonist counterscreen hit in parental CHO-K1 cells. ATP-induced calcium, Fluo-8 fluorescence. inhibition, % at 3 µM. actives 0.6% (n = 360,000). AID 602250;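 active = inhibition above a per-plate cutoff, the plate's mean sample inhibition plus 3 SD, cut at about 24% in these data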
CHRM1 antagonist – human M1 muscarinic receptor antagonists, primary screen, CHO-K1 cells, Fluo-8 calcium fluorescence, 1536-well. inhibition, % at 3 µM. actives 1.3% (n = 360,000). Muscarinic acetylcholine receptor M1 (Homo sapiens), P11229. CHO-K1 hM1, ACh EC80 antagonist;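 active = percent inhibition above its own plate's cutoff, namely the mean of that plate's compound wells plus 3 SD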;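 note: peak over basal fluorescence ratio during 140 s after agonist addition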
Hits are given with their value; n = inactive; x = not tested or not shown. Hits are enriched below; roughly 2.4% of the tested compounds scored in any of these assays.

SMILES	M1 ag parental	CHRM1 agonist	M1 PAM	CHO-K1 Ca PAM	CHO-K1 Ca antag	CHRM1 antagonist
COc1ccc(COC(=O)C2=C(C)NC(=O)NC2c2ccc(OC)c(OC)c2)cc1 (centres undefined)	n	n	n	n	24.2	n
CCN(CC)C(=O)N1CCC(NC(=O)Cc2ccccc2)CC1	n	n	n	n	26	n
CCc1nc2c(OCCOc3ccccc3)cccn2c1N(C)C(=O)c1ccc(C)cc1	n	n	n	n	n	43.6
Clc1cccc2c1Sc1ccccc1CC2N1CCNCC1 (centres undefined)	n	n	n	n	n	88
NC(c1ccccc1)c1csc(Nc2cc(Oc3ccccc3)ncn2)n1 (centres undefined)	n	n	n	n	n	60
CC(C)(C)c1ccc(C(=O)NC(=S)NNC(=O)COc2ccccc2)cc1	n	24	n	n	n	n
C=CCCCCCCCCC(=O)Nc1ncccn1	n	n	n	n	n	n
Cc1ccc(S(=O)(=O)N2CCN(C(=O)N(c3ccccc3)c3ccccc3)CC2)cc1	n	n	n	n	n	n
CC(=O)c1cccc(-c2ccnc3c2CC(C(=O)NCc2ccco2)O3)c1 (centres undefined)	n	n	n	n	n	n
COc1ccc(-c2cc(C(=O)N3CCN(c4ccccc4O)CC3)c3ccccc3n2)cc1OC	n	n	n	n	n	46
C/C(=N\NC(=O)CCc1ccc(S(=O)(=O)N2CCOCC2)cc1)c1ccc(Br)cc1	n	n	n	n	n	n
O=S(=O)(c1ccc(C2CCCCC2)cc1)N1CCCC1	n	n	n	n	n	n
CCCN(C(=O)c1cccc(S(=O)(=O)N2CCN(Cc3ccccc3)CC2)c1)C1CCS(=O)(=O)C1 (centres undefined)	n	n	n	n	n	n
O=C(NCC1CCCO1)c1cccs1 (centres undefined)	n	n	19	n	n	n
COc1cc(C)ccc1S(=O)(=O)NC(=O)C1(C)CCN1C(=O)Cc1ccccc1Cl (centres undefined)	n	n	n	n	n	n
Nc1c(-c2ccccc2)n[nH]c1-c1ccccc1	n	n	n	n	n	104
CN(C)/C=N/c1sc2c(c1C#N)CC(C)(C)NC2(C)C	n	n	23.0	n	n	n
COc1ccc(C)cc1S(=O)(=O)N1CCCC(C(=O)NC2CC2)C1 (centres undefined)	n	n	n	n	n	n
O=C(NCc1ccco1)c1ccccc1NS(=O)(=O)c1cccs1	19	n	n	n	n	n
COc1ccc(C)cc1N/C(N)=N/c1nc(C)cc(C)n1	n	n	n	n	n	n
Nc1sc(-c2ccccc2)n[n+]1Cc1cccc2cccnc12	n	n	n	n	n	65.8
Cc1ccc(-n2ncc(C#N)c2/N=C/N2CCN(C)CC2)cc1	n	n	n	n	n	n
CN(C)/C=C1\C(=O)N(C)N=C1C(F)(F)F	n	n	n	n	n	n
ClN=C1C=CC=CC1=NCl	n	n	n	n	34.5	n
CN(c1ccc(C(=O)Nc2ccccn2)cc1)S(=O)(=O)c1ccccc1	n	n	n	n	n	n
SMILES	M1 ag parental	CHRM1 agonist	M1 PAM	CHO-K1 Ca PAM	CHO-K1 Ca antag	CHRM1 antagonist
COc1ccc(CN(C)C(=O)c2cc(-c3ccc(OC)c(OC)c3)nc3ccccc23)c(OC)c1	n	n	n	n	n	29
CC(C)C1CC(CCN)(c2ccccc2)CCO1 (centres undefined)	n	n	n	n	n	74
c1ccc(CN2CCN(C(c3ccccc3)c3nnnn3Cc3ccccc3)CC2)cc1 (centres undefined)	n	n	n	n	n	n
CC(C)(C)c1ccc(C(=O)NC(=S)NNC(=O)c2cccs2)cc1	85.3	91.9	n	n	n	26.7
COc1ccc(C(=O)NNC(=S)NC(=O)c2ccc(F)cc2)cc1Br	66	88	n	n	n	35
CCOc1ccc(N2CC(O)(c3cccs3)[N+]3=C2CCCC3)cc1 (centres undefined)	n	n	n	n	n	41
COc1ccc(S(=O)(=O)N2CCC[C@H]2C(=O)N2CCC[C@H]2C(=O)NCc2ccc(F)cc2F)cc1C	n	x	x	n	n	x
Cc1c(C(=O)NCc2ccc3c(c2)OCCO3)sc(=O)n1Cc1ccc2c(c1)OCO2	n	n	n	n	n	n
O=C(CNC(=O)c1ccccc1)OC1CCCCC1	n	n	n	n	n	n
Cc1cc(N2CCN(c3ccccn3)CC2)n2c(nc3ccccc32)c1C#N	n	n	n	n	29	n
Cn1cc(CNCc2ccc(OC(F)(F)F)cc2)c(-c2ccc3c(c2)OCCO3)n1	n	n	n	n	n	33
Cc1ccc(-c2c3c(=O)n(C)c(=O)n(C)c3cn2Cc2ccccc2)cc1	n	n	n	n	n	n
Cc1nc([N+](=O)[O-])c(N2CCN(C)CC2)n1Cc1ccccc1	n	n	n	n	n	40.5
CC(C)(C)OC(=O)N1CCCC(C(=O)Nc2cccc(C(=O)NCCCCc3ccccc3)c2)C1 (centres undefined)	n	n	n	n	n	26.5
CCNc1nc(NC(C)C)nc(NS(=O)(=O)c2ccc(C)cc2)n1	n	n	n	n	n	n
OCC1(CCOc2ccccc2)CCN(CC2=Cc3cc(Cl)ccc3OC2)CC1	n	n	n	n	n	39.1
COc1ccc(CCCNC(=O)C2(C)Cc3c(-c4ccc5c(c4)OCO5)ccnc3O2)cc1 (centres undefined)	n	n	n	n	n	n
COc1ccc(-c2ccc(-c3cc(=O)oc4cc(OC)c(OC)c(OC)c34)cc2)cc1	n	n	n	n	n	n
CCC(=O)N1CCCC(C)(C(=O)Nc2ccc3oc(CC)nc3c2)C1 (centres undefined)	n	n	n	n	n	n
COc1ccccc1-n1nc(C(=O)NCc2ccco2)c2ccccc2c1=O	n	n	n	n	n	15
O=C1C(NS(=O)(=O)c2cccs2)=C(N2CCN(Cc3ccccc3)CC2)C(=O)c2ccccc21	n	n	n	n	n	31
CC1c2ccccc2N(S(=O)(=O)c2ccccc2)C1C (centres undefined)	n	n	n	n	n	n
CN(CC(=O)Nc1ccccc1Br)C(=O)CNC(=O)Cc1cccc2ccccc12	n	n	n	n	n	n
CC(C)(O)C#Cc1cccc(-c2nc(C(=O)NCCCN3CCOCC3)cc3c2[C@H](CCO)N(S(=O)C(C)(C)C)C3)c1 (some centres undefined)	n	n	n	n	n	n
O=C(NCc1ccccc1)C1CCCN(C(=O)c2ccc(F)cc2)C1 (centres undefined)	n	n	n	n	n	n
O=C(O)c1cccc(S(=O)(=O)Nc2ccc(-c3ccccc3)cc2)c1	n	n	n	n	n	n
Cc1ccccc1N(C(=O)c1snc(C(N)=O)c1N)C(C(=O)NCc1ccccc1)c1ccc(O)cc1 (centres undefined)	n	n	n	n	n	n
CCc1nc2ccc(C(=O)N(C)CCCN(C)C)cn2c1N(C)CCCc1ccccc1	n	n	n	n	n	32
O=c1c2ccc([N+](=O)[O-])cc2ncn1CCOc1ccc(Cl)cc1	n	n	n	n	n	44

Compound activity deposited in PubChem by The Scripps Research Institute Molecular Screening Center.
